# Assay results: publication PMC5540273 (PLoS ONE, 2017)
# Assays:
# MINK = test system: T1, MINK
# T1 construct: gene MINK1
# MST1 = test system: T2, MST1
# T2 construct: gene STK4
# PCTK1 = test system: T3, PCTK1
# T3 construct: gene CDK16
# PCTK2 = test system: T4, PCTK2
# T4 construct: gene CDK17
# PCTK3 = test system: T5, PCTK3
# T5 construct: gene CDK18
# 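Note: kd values determined as follow-up on hits from a single-replicate KINOMEscan panel screen.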
smiles,measurement,setting,value
O=c1cc(N2CCOCC2)nc2n(Cc3cccc(Cl)c3Cl)c3ccccc3n12 [GSK2299009],Kd,MELK,> 10000 nM
NS(=O)(=O)c1cccc(N/C=C2\C(=O)Nc3ccc(S(=O)(=O)Cc4c(Cl)cccc4Cl)cc32)c1 [GSK398099],Kd,MINK,790 nM
CC(C)c1cc(-c2ccc3c(N)n[nH]c3c2)nc(N)n1 [GSK2250882],Kd,MKNK2,160 nM
CNC(=O)c1ccc(C)c(-n2c(C)cc(OCc3ccc(F)cc3F)c(Br)c2=O)c1,Kd,MKNK2,> 10000 nM
COc1cccc(C2=C(Nc3cc(Cl)c(O)c(Cl)c3)C(=O)NC2=O)c1 [SB-390767],Kd,MST1,1800 nM
same,Kd,NEK2,> 10000 nM
same,Kd,PAK3,> 10000 nM
Nc1nccc(-c2c(-c3ccc(F)cc3)ncn2C2CCN(Cc3ccccc3)CC2)n1 [SB-219980],Kd,NLK,140 nM
O=C(Nc1n[nH]c2nc(-c3ccco3)c(Br)cc12)C1CCN(Cc2ccccc2)C1.O=C(O)[C@H](O)[C@@H](O)C(=O)O (centres unmarked) [SB-742034],Kd,PCTK1,150 nM
same,Kd,PCTK2,240 nM
COc1ccc(Nc2nccc(N3CCC(NC(=O)C(C)c4ccc(Cl)cc4)CC3)n2)cc1 (centres unmarked) [GSK1379812],Kd,PCTK1,> 10000 nM
CC(=O)c1c(C)c2cnc(Nc3ccn(C)n3)nc2n(C2CCCC2)c1=O,Kd,PCTK3,> 10000 nM
Cc1cnc(N)c(/C=C/c2cncc(C(=O)NCCc3ccc(Cl)cc3Cl)c2)c1.Cl [GSK190937],Kd,PDGFRA,39 nM
Cn1cnc2c(N)ncnc21 [SKF-97623],Kd,PDGFRA,> 10000 nM
CC[C@@H]1CO[C@H](C(=O)Nc2ccccc2)CN1c1cc(-c2ccc3c(N)n[nH]c3c2)nc(NC)n1 [GSK2376236],Kd,PDPK1,1.7 nM
CNc1nc(-c2ccc3c(N)n[nH]c3c2)cc(N2C[C@@H](C(=O)Nc3ccccc3)CC[C@H]2C)n1 [GSK2298859],Kd,PDPK1,1.7 nM
Cc1nccc(-c2c(-c3ccc(F)cc3)ncn2CCCN2CCOCC2)n1.Cl [SB-282975],Kd,PHKG2,> 10000 nM
